The values below come from PubChem BioAssay AID504329 (Southern Research Specialized Biocontainment Screening …, 2011).

Out of some 340,000 compounds screened, about 1,000 (0.29%) were called active. The list is a sample of the results. Potency and affinity values are given separately. Unmarked numbers belong to inactive results. No stated cut-off is given here; in the data, inconclusive means inhibition above about 27% without an active follow-up result; inactive means below that.

The assay is described as follows: NS1A inhibition, H1N1 influenza, cell based functional assay (AID 504329). The following applies: percent inhibition, at 12.5 µM, active compounds read high.
As for `CCN(CC)CCOc1ccccc1C(C)=O`, the inhibition is -6.91%.
Next, `COc1ccc(CNC(=O)C(C)Sc2ccc(S(=O)(=O)N3CCOCC3)cn2)cc1` (configuration not stated): -8.84%; `CN(C)C(=O)C(OC(=O)c1ccc2c(c1)CCCC2)c1ccccc1` (configuration not stated): -4.12%; `CC(=O)Nc1ccc(OCc2ccccc2)cc1[N+](=O)[O-]`: -2.5%.
Take `Nc1cc([N+](=O)[O-])ccc1OCc1ccccc1`: the inhibition was -17.4%.
Next, `S=C(Nc1ccc(Cl)cc1)Nc1ccc2c(c1)OCCO2`: -3.12%; `COc1ccc(OC)c(S(=O)(=O)Nc2c(C)cccc2C)c1`: -4.66%; `O=C1C(Cl)=C(NCCc2ccccc2)C(=O)c2ccccc21`: 28.7%.
Take `CCCNC1=C(N(C(C)=O)c2cccc(F)c2)C(=O)c2ccccc2C1=O`: the inhibition is -1.3%.
Regarding `CC(=O)N(Cc1ccc(F)cc1)c1cccc(C)c1C`, the inhibition is 5.28%.
Under `CN(CC(=O)NCCc1ccc(F)cc1)Cc1ccccc1` stands 0.42%; under `O=C1C=C(Nc2ccc(Cl)cc2)CC(c2ccccc2)C1` (configuration not stated), 1.69%.
Under `CC(C)CCN1C(Nc2ccccc2)=NC[C@@H]1Cc1ccccc1` stands -9.63%; under `COC(=O)c1cc2ccccn2c2c(C(=O)OC)c(C(=O)OC)cc1-2`, 16.8%.
Next, `COC(=O)c1cc2c(-c3ccccc3)c(C)c3ccccn3c-2c1C(=O)OC`: 26.4%; `CC(=O)NC1c2ccccc2C(=O)N1Cc1ccccc1` (configuration not stated): -3.85%; `O=[N+]([O-])c1ccc(/C=N/Nc2nc(NCc3ccccc3)nc(N3CCOCC3)n2)cc1`: -9.38%.
For the compound `O=[N+]([O-])c1cccc(/C=N/Nc2nc(NCc3ccccc3)nc(N3CCOCC3)n2)c1`, the inhibition was 0.07%.
Next, `COc1ccc(NC(=O)[C@H](CCS(C)(=O)=O)N2Cc3ccccc3C2=O)c(OC)c1`: 28.3%.
Under `C[C@H](OC(=O)c1[nH]cnc1C(=O)N1CCN(C(=O)OC(C)(C)C)CC1)c1ccccc1` stands -7.71%; under `CC1=NN(c2ccc(C(=O)O)cc2)C(=O)/C1=C/c1ccc(-c2ccccc2F)o1`, 23.6%; under `CC1=NN(c2ccc(Cl)c(C(=O)O)c2)C(=O)/C1=C\c1ccc(-c2ccc(C(=O)O)cc2)o1`, 19.4%.
Turning to `CC(=O)Nc1ccc(S(=O)(=O)N2CCC3(CC2)OCCO3)cc1`, the inhibition is 4.94%.
In the case of `COC(=O)c1ccc2c(c1)C(=O)/C(=C/c1ccc(O)cc1)O2`, the inhibition is -8.68%.
Take `COC(=O)c1ccc2nc(C)c(C)nc2c1`: the inhibition is -1.98%.
Next, `COC(=O)c1ccc(O)cc1`: -1.72%; `COC(=O)c1ccc2c(c1)C(C)(C)C(/C=C/c1ccc(OC)c(OC)c1OC)=[N+]2C`: 4.08%.
